Measured values taken from PubChem BioAssay (Tox21).
Results filed as inconclusive are left out. Active and inactive are the calls of the source. Unless noted, the call rests on the fitted dose curve; in most records, active means well fitted curve in the direction sought with a large enough effect in the repeat runs; inconclusive means weak or mixed curves; inactive means no such curve, though single readings can be large; an effect the other way counts as inactive or inconclusive.

Tests used:
[1] = A CellTox Green Cytotoxicity Assay to monitor cytotoxicity in HepG2 cells - 8 hour (AID 1224890); further: nearly all actives have a fitted effect of over 45% in size
Procedure, shortened: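 Nonlytic assay: viable cells exclude the dye, so fluorescence scales with cell death. HepG2 at 600 cells/well, compounds added after 5 h, signal read across 40 h.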

[2] = qHTS assay to identify small molecule antagonists of the estrogen receptor alpha (ER-alpha) signaling pathway using the BG1 cell line in the presence of 0.1 nM 17-beta-estradiol - cell viability counter screen (AID 1259241); further: nearly all actives have a fitted effect of over 40% in size; further: potency means the concentration at half of the fitted maximal effect
Procedure, shortened: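 Estradiol-stimulated (0.1 nM) VM7Luc4E2 cells exposed to compounds 22 hr; viability measured by fluorescence of cleaved CellTiter-Fluor substrate after 30 min.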

[3] = qHTS assay to identify small molecule antagonists of the androgen receptor (AR) signaling pathway using the MDA cell line in the presence of 0.5 nM R1881 - cell viability counter screen (AID 1259242); further: nearly all actives have a fitted effect of over 45% in size; further: potency means the concentration at half of the fitted maximal effect
Procedure, shortened: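 R1881 at 0.5 nM final stimulated MDA-kb2 cells during 16 hr compound treatment at 37C. Cytotoxicity read: CellTiter-Fluor fluorescence after 30 min.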

[4] = biological target: Androgen receptor (Homo sapiens) (UniProt P10275); test: qHTS assay to identify small molecule antagonists of the androgen receptor (AR) signaling pathway using the MDA cell line in the presence of 0.5 nM R1881 (AID 1259243); further: nearly all actives have a fitted effect of over 50% in size; further: potency means the concentration at half of the fitted maximal effect
Chain of Androgen receptor (Homo sapiens) (P10275 whole entry, looked up): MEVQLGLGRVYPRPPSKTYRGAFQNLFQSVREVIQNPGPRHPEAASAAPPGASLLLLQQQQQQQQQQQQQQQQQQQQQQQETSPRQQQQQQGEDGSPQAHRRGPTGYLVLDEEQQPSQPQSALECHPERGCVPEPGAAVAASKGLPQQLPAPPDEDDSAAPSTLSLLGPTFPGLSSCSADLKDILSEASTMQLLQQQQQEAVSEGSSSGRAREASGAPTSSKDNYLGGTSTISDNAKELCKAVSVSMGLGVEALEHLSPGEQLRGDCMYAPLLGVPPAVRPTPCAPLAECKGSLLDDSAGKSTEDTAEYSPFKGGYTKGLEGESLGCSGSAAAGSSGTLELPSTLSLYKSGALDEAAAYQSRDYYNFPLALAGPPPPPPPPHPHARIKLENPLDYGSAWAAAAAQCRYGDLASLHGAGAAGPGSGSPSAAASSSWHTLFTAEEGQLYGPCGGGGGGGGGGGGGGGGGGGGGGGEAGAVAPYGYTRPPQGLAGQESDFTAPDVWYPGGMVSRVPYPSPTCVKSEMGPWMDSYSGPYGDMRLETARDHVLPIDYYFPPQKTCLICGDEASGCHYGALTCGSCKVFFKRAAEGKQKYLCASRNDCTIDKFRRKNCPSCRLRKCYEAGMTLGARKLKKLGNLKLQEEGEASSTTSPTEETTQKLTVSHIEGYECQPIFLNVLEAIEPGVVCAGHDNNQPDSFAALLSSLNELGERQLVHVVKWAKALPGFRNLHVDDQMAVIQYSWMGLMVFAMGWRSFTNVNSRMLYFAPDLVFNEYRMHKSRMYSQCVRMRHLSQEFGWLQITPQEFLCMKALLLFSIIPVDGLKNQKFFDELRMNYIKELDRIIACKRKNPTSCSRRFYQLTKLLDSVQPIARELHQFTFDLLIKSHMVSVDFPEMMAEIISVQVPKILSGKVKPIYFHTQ
Procedure, shortened: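 We exposed MDA-kb2 cells to compounds under 0.5 nM R1881 stimulation for 16 hr at 37C and quantified MMTV-driven luciferase by luminescence.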

[5] = qHTS assay to identify small molecule phospholipidosis (PLD) inducers (AID 1259344; active means well fitted curve in the direction sought with a large enough effect; an effect the other way counts as inactive or inconclusive)
Procedure, shortened: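 Quantitative HTS in HepG2: compound plus LipidTOX Red dye for 24 h, paraformaldehyde fixation with Hoechst 33342, widefield high-content imaging; amiodarone as positive and DMSO as negative control.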

[6] = qHTS assay to identify small molecule HDAC inhibitors (AID 1259364); further: potency means the concentration at half of the fitted maximal effect;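 further: wild-type HCT-116 cells with endogenous class I/II HDAC activity; nearly all actives have a fitted effect of over 45% in size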; on activity change, negative = inhibition: top concentration of the series differs between compounds
Procedure, shortened: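 Relative class I and II HDAC activity is taken from the luminogenic signal in HCT-116 cells, with compound exposure 2 hr and reagent development 30 min at room temperature.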

[7] = qHTS assay to identify small molecule HDAC inhibitors - cell viability counter screen (AID 1259365); further: nearly all actives have a fitted effect of over 50% in size; further: potency means the concentration at half of the fitted maximal effect; on activity change, negative = cytotoxicity: series mostly up to about 92 µM
Procedure, shortened: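 After overnight seeding at 1,500 cells per well, wild-type HCT-116 cultures took up compounds in DMSO for 2hr at 37 C. Viable cell content came from luminescence with CellTiter-Glo.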

[8] = qHTS assay to identify small molecule agonists of the sonic hedgehog signaling (Shh) pathway - cell viability counter screen (AID 1259366); further: nearly all actives have a fitted effect of over 50% in size; further: potency means the concentration at half of the fitted maximal effect
Procedure, shortened: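 Same-well cytotoxicity read. Gli1-Luc reporter 3T3 cells; compounds 24hr, 37C/5% CO2; CellTiter-Fluor fluorescence.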

[9] = qHTS assay to identify small molecule antagonists of the sonic hedgehog signaling (Shh) pathway - cell viability counter screen (AID 1259367); further: nearly all actives have a fitted effect of over 55% in size; further: potency means the concentration at half of the fitted maximal effect
Procedure, shortened: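 Seed 3T3 Gli1-Luc cells at 2,000 per well; incubate 4 hr; add compound in DMSO, then conditioned medium; incubate at 37C with 5% CO2; add CellTiter-Fluor after 23 hr; read fluorescence 1 hr later.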

[10] = qHTS assay to identify small molecule agonists of the sonic hedgehog signaling (Shh) pathway (AID 1259368; calls by dose curve;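 further: NIH/3T3-derived 3T3Gli1-Luc cells carrying a stable Gli1-driven firefly luciferase reporter; series mostly up to about 92 µM; nearly all actives have a fitted effect of over 15% in size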)
Procedure, shortened: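 Mouse fibroblast (NIH/3T3) reporter cells with stably integrated Gli1-Luc were treated 24 hr with compound; firefly luciferase luminescence served as the read-out.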

[11] = biological target: Estrogen receptor beta (Homo sapiens) (UniProt Q92731); test: qHTS assay to identify small molecule agonists of the estrogen receptor beta (ER-beta) signaling pathway (AID 1259377; active means well fitted activation curve with a large enough effect in the signal ratio in the repeat runs, not every such curve was filed as active; the % refers to the signal ratio; further: potency means the concentration at half of the fitted maximal effect)
Chain of Estrogen receptor beta (Homo sapiens) (Q92731 whole entry, looked up): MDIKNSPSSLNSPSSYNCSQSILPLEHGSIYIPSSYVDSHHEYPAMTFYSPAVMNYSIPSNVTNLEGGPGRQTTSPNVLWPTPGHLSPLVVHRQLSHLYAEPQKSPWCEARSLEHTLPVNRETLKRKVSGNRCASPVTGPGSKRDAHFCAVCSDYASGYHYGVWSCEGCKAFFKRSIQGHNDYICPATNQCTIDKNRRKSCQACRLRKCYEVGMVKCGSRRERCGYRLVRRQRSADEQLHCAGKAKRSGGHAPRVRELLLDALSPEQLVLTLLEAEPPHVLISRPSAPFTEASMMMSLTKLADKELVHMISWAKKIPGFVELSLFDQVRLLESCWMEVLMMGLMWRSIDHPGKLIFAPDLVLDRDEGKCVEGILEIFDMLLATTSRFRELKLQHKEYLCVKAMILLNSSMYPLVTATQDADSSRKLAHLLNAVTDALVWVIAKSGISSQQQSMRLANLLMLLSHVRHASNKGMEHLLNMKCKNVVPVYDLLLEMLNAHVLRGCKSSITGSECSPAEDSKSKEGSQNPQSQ
Procedure, shortened: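 Read-out: beta-lactamase FRET fluorescence. Cell line: ER-beta-UAS-bla HEK293T in 2% charcoal-stripped FBS. Exposure: 16 hr at 37C. Substrate step: 2 h at room temperature.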

[12] = qHTS assay to identify small molecule agonists of the estrogen receptor beta (ER-beta) signaling pathway - cell viability counter screen (AID 1259380); further: nearly all actives have a fitted effect of over 30% in size; further: potency means the concentration at half of the fitted maximal effect
Procedure, shortened: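 Cells used were ER-beta-UAS-bla HEK293T in medium with 2% charcoal-stripped FBS. They were treated for 16 hr at 37C. Viability came from CellTiter-Glo luminescence.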

[13] = biological target: Androgen receptor (Homo sapiens) (UniProt P10275); test: qHTS assay to identify small molecule agonists of the androgen receptor (AR) signaling pathway in the presence of an antagonist (AID 1259381; calls by dose curve; further: nearly all actives have a fitted effect of over 15% in size)
Procedure, shortened: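 Using human MDA-kb2 cells with an MMTV promoter–luciferase construct (AR and GR response elements), agonist activity is scored under 3.0uM nilutamide (final) co-treatment; 16hr incubation, 37C, luminescence readout via ONE-Glo.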

[14] = qHTS assay to identify small molecule antagonists of the estrogen receptor beta (ER-beta) signaling pathway - cell viability counter screen (AID 1259382); further: series mostly up to about 92 µM; nearly all actives have a fitted effect of over 55% in size
Procedure, shortened: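 Agonist-stimulated (1nM E2) ER-beta-UAS-bla HEK293T cells are incubated with library compounds for 16 hr at 37C. Cell viability is then assessed in the reporter-assay wells by adding CellTiter-Glo and reading luminescence after 30 min.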

[15] = biological target: Estrogen receptor (Homo sapiens) (UniProt P03372); test: qHTS assay to identify small molecule agonists of the estrogen receptor alpha (ER-alpha) signaling pathway in the presence of an antagonist (AID 1259383; calls by dose curve; further: nearly all actives have a fitted effect of over 15% in size; further: potency means the concentration at half of the fitted maximal effect; on activation: top concentration of the series differs between compounds)
Chain of Estrogen receptor (Homo sapiens) (P03372 whole entry, looked up): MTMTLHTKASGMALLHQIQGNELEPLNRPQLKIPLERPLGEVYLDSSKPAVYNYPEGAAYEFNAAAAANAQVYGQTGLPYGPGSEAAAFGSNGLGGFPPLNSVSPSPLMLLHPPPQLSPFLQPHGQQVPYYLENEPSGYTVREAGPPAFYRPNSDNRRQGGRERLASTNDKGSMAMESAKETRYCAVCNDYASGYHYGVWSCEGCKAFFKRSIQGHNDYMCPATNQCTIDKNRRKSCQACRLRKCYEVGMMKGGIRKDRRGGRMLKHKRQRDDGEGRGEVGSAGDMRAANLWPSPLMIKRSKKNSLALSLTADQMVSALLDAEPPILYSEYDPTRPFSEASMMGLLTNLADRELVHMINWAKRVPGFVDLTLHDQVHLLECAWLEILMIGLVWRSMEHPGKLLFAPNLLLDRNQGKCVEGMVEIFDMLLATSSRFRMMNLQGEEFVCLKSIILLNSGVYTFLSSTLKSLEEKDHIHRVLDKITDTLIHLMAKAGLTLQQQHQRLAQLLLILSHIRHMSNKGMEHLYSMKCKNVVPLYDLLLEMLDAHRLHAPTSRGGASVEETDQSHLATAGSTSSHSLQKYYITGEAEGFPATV
Procedure, shortened: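 Using VM7Luc4E2 cells seeded 24hr before treatment, antagonist ICI-182,780 (10.0nM final) was added, followed by compounds at 15 concentrations. Plates incubated 22hr; ONE-Glo luminescence quantified reporter activity.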

[16] = qHTS assay to identify small molecule agonists or antagonists of the thyroid stimulating hormone receptor (TSHR) signaling pathway - wild type cell line counter screen (AID 1259384; calls by dose curve)
Procedure, shortened: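 Wild-type Hek293 cells, 800/well, 18 h at 37C, then compound with Ro20-1724 for 30 min RT. cAMP by HTRF (cAMP-d2/anti-cAMP cryptate), 1 h RT, fluorescence read. 15 concentrations, triplicates.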

[17] = qHTS assay to identify small molecule antagonists of the sonic hedgehog signaling (Shh) pathway (AID 1259369; calls by dose curve; further: nearly all actives have a fitted effect of over 45% in size; further: potency means the concentration at half of the fitted maximal effect)
Procedure, shortened: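 Conditioned medium drives Shh signalling in 3T3Gli1-Luc cells; compounds in DMSO co-applied, 24hr at 37 C, then luciferase luminescence.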

[18] = qHTS assay to identify small molecule agonists of the androgen receptor (AR) signaling pathway in the presence of an antagonist - cell viability counter screen (AID 1259379); further: nearly all actives have a fitted effect of over 25% in size; further: potency means the concentration at half of the fitted maximal effect;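 on activity change, negative = cytotoxicity: MDA-kb2 human breast cancer cells carrying an MMTV luciferase reporter; series mostly up to about 92 µM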
Procedure, shortened: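 A CellTiter-Fluor read-out measured viability of MDA-kb2 reporter cells (MMTV promoter with AR and GR response elements). Treatment: nilutamide 3.0uM final with compounds at 15 concentrations, 16 hr, 37C, 0% CO2.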

[19] = biological target: Estrogen receptor (Homo sapiens) (UniProt P03372); test: qHTS assay to identify small molecule antagonists of the estrogen receptor alpha (ER-alpha) signaling pathway using the BG1 cell line in the presence of 0.1 nM 17-beta-estradiol (AID 1259244); further: nearly all actives have a fitted effect of over 50% in size
Procedure, shortened: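 VM7Luc4E2; 4xERE-luciferase; 0.1 nM E2 final; 22 h co-incubation, 37C; ONE-Glo luminescence after 30 min at room temperature.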

[20] = biological target: Estrogen receptor beta (Homo sapiens) (UniProt Q92731); test: qHTS assay to identify small molecule antagonists of the estrogen receptor beta (ER-beta) signaling pathway (AID 1259378; active means well fitted inhibition curve with a large enough effect in the signal ratio in the repeat runs, not every such curve was filed as active; the % refers to the signal ratio)
Procedure, shortened: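 ER-beta-UAS-bla HEK293T cells in 2% charcoal-stripped FBS medium treated with compound plus 1nM final 17-beta-estradiol for 16 hr at 37C. Beta-lactamase reporter read by FRET substrate fluorescence after 2 hours at room temperature.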
On the % scale 0 is the no-effect control and ±100 the full control effect.

COC(=O)C1=C(C)NC(C)=C(C(=O)OC(C)(C)CN(C)CCC(c2ccccc2)c2ccccc2)C1c1cccc([N+](=O)[O-])c1 (centres undefined)
active: Potency [4] 26.6 µM
inactive: Potency [1] | Potency [2] | Potency [3] | Potency [5] | Potency [6] | Potency [7] | Potency [8] | Potency [9] | Potency [10] | Potency [11] | Potency [12] | Potency [13] | Potency [14] | Potency [15] | Potency [16]

CCc1ccc(C)cc1
inactive: Potency [1] | Potency [2] | Potency [3] | Potency [4] | Potency [6] | Potency [7] | Potency [8] | Potency [9] | Potency [10] | Potency [17] | Potency [11] | Potency [18] | Potency [12] | Potency [13] | Potency [14]

CCC(Cl)CC(Cl)C(Cl)C(Cl)C(Cl)C(C)Cl (centres undefined)
inactive: cytotoxicity increase [1] 7.16% [at 15.8 µM] | activity change, negative = cytotoxicity [2] 0.764% [at 19 µM] | viability change, negative = cytotoxic [3] 0.388% [at 19 µM] | activity, negative = inhibition [4] 72.1% [at 19 µM] | activity change, negative = inhibition [19] 63.4% [at 19 µM] | activity change, negative = cytotoxicity [7] -3.08% [at 19 µM] | viability change, negative = cytotoxic [8] -0.751% [at 19 µM] | viability change, negative = cytotoxic [9] 0.145% [at 19 µM] | activity change, negative = inhibition [17] 58.5% [at 19 µM] | activity change, negative = cytotoxicity [18] 2.03% [at 19 µM] | activity change, negative = cytotoxicity [12] -10.7% [at 19 µM] | activation [13] 4.69% [at 19 µM] | activity change, negative = cytotoxicity [14] -4.67% [at 19 µM] | activation [15] 11.4% [at 19 µM] | cAMP activity change [16] 4.41% [at 18.9 µM, stronger effect = higher value]

O=C(c1ccccc1)c1ccc(O)cc1
inactive: Potency [1] | Potency [2] | Potency [3] | Potency [6] | Potency [7] | Potency [8] | Potency [10] | Potency [18] | Potency [12] | Potency [13] | Potency [14] | Potency [16]
active: Potency [4] 24.6 µM | Potency [9] 49.1 µM | Potency [17] 15.5 µM | Potency [11] 12.3 µM | Potency [15] 49.1 µM

O=S(=O)(Cl)c1c(Cl)cccc1Cl
inactive: Potency [1] | Potency [2] | Potency [3] | Potency [4] | Potency [19] | Potency [6] | Potency [7] | Potency [9] | Potency [10] | Potency [11] | Potency [20] | Potency [18] | Potency [12] | Potency [13] | Potency [15] | Potency [16]

CCN(CC)c1ccc(C(=C2C=CC(=[N+](CC)CC)C=C2)c2ccc(S(=O)(=O)O)cc2S(=O)(=O)[O-])cc1
active: Potency [2] 12.2 µM | Potency [3] 27.3 µM | Potency [4] 9.69 µM | Potency [6] 3.86 µM | Potency [7] 21.7 µM | Potency [8] 24.3 µM | Potency [9] 17.2 µM | Potency [18] 27.3 µM | Potency [12] 27.3 µM
inactive: Potency [1] | Potency [10] | Potency [20] | Potency [13]

CC(C)(C)NCC(O)COc1cccc2c1C[C@H](O)[C@H](O)C2 (some centres undefined)
inactive: Potency [1] | Potency [2] | Potency [3] | Potency [19] | Potency [5] | Potency [6] | Potency [7] | Potency [8] | Potency [9] | Potency [10] | Potency [17] | Potency [11] | Potency [20] | Potency [18] | Potency [12] | Potency [15] | Potency [16]

COc1ccc(-c2cc(C(F)F)nn2-c2ccc(S(N)(=O)=O)cc2)cc1F
inactive: Potency [1] | Potency [2] | Potency [3] | Potency [19] | Potency [5] | Potency [6] | Potency [7] | Potency [8] | Potency [9] | Potency [10] | Potency [11] | Potency [20] | Potency [18] | Potency [12] | Potency [14] | Potency [15]

CCN(CC)CCNC(=O)c1cc(Cl)c(N)cc1OC
inactive: Potency [1] | Potency [2] | Potency [3] | Potency [19] | Potency [5] | Potency [6] | Potency [7] | Potency [8] | Potency [10] | Potency [17] | Potency [20] | Potency [18] | Potency [12] | Potency [14] | Potency [15] | Potency [16]

N[C@@H](Cc1cc(I)c(O)c(I)c1)C(=O)O
inactive: Potency [1] | Potency [2] | Potency [3] | Potency [19] | Potency [5] | Potency [6] | Potency [7] | Potency [8] | Potency [9] | Potency [10] | Potency [17] | Potency [18] | Potency [12] | Potency [14] | Potency [15] | Potency [16]

CCCCCCCC(=O)OCCCCCC
inactive: Potency [1] | Potency [2] | Potency [3] | Potency [4] | Potency [6] | Potency [7] | Potency [8] | Potency [9] | Potency [10] | Potency [17] | Potency [18] | Potency [12] | Potency [13] | Potency [14] | Potency [16]

O=C(O)/C=C/c1ccc(O)c(O)c1
inactive: Potency [1] | Potency [2] | Potency [3] | Potency [4] | Potency [6] | Potency [7] | Potency [8] | Potency [9] | Potency [10] | Potency [17] | Potency [18] | Potency [12] | Potency [13] | Potency [14]

Nc1ccc(F)cc1
inactive: Potency [1] | Potency [2] | Potency [3] | Potency [4] | Potency [19] | Potency [6] | Potency [7] | Potency [9] | Potency [10] | Potency [17] | Potency [18] | Potency [12] | Potency [14] | Potency [15]

Cc1cc(CCCOc2c(C)cc(-c3noc(C(F)(F)F)n3)cc2C)on1
inactive: Potency [1] | Potency [2] | Potency [3] | Potency [6] | Potency [7] | Potency [8] | Potency [9] | Potency [10] | Potency [17] | Potency [11] | Potency [20] | Potency [18] | Potency [12] | Potency [13] | Potency [14] | Potency [16]
active: Potency [4] 26.6 µM

CC(=O)Oc1cccc(O)c1
inactive: Potency [1] | Potency [2] | Potency [3] | Potency [19] | Potency [5] | Potency [6] | Potency [7] | Potency [8] | Potency [9] | Potency [10] | Potency [17] | Potency [20] | Potency [18] | Potency [12] | Potency [14] | Potency [15] | Potency [16]

CCOC(=O)c1ccc(NC(=O)CN2CCCCC2)cc1
inactive: Potency [1] | Potency [2] | Potency [3] | Potency [4] | Potency [19] | Potency [5] | Potency [6] | Potency [7] | Potency [9] | Potency [10] | Potency [17] | Potency [18] | Potency [13] | Potency [15] | Potency [16]
